Source: ChEMBL document CHEMBL3433997, “St. Jude Leishmania screening dataset” (2016)

What was measured:
Format in all cases: functional
[1] = biological target: Solute carrier family 2, facilitated glucose transporter member 1 (Homo sapiens) (UniProt P11166); test: ST_JUDE_LEISH: Cytotoxicity at 2uM final concentration against transgenic Leishmania Mexicana promastigotes LmGLUT1 that are glucose transport deficient and complemented with the human glucose transporter GLUT1. Activity is measured by DNA content using SYBR green in vitro
Solute carrier family 2, facilitated glucose transporter member 1 (Homo sapiens), sequence (P11166 whole entry): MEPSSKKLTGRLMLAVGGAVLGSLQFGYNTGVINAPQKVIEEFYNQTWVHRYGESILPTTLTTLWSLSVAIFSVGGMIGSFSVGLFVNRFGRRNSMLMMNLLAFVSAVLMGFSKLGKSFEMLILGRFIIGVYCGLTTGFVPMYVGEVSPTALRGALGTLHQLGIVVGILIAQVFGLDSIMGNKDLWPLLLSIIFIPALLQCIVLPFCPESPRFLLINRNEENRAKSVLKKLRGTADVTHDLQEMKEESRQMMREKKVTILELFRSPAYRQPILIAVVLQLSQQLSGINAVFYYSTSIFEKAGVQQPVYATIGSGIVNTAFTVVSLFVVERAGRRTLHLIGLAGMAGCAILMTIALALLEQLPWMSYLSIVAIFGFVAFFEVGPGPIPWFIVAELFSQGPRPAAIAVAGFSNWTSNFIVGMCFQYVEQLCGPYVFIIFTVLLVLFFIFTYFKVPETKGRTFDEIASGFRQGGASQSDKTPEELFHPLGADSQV

[2] = biological target: Hexose transporter 1 (Plasmodium falciparum) (UniProt O97467); test: ST_JUDE_LEISH: Cytotoxicity at 2uM final concentration against transgenic Leishmania Mexicana promastigotes LmPfHT that are glucose transport deficient and complemented with the Plasmodium falciparum hexose transporter. Activity is measured by DNA content using SYBR green in vitro
[3] = biological target: Glucose transporter (Leishmania mexicana) (UniProt O61059); test: ST_JUDE_LEISH: Cytotoxicity at 2uM final concentration against transgenic Leishmania Mexicana promastigotes LmGT2 that are glucose transport deficient and complemented with the L. Mexicana glucose transporter 2. Activity is measured by DNA content using SYBR green in vitro

Compound	inhibition [1] [%]	inhibition [2] [%]	inhibition [3] [%]
Cc1ccc2[nH]c(-c3cc(-c4ccc(OCc5ccccc5)cc4)cnc3N)nc2c1	1.75	2.05	-0.31
CCC(CCON1C(N)=NC(N)=NC1(C)C)c1ccc(Cl)c(Cl)c1 (centres undefined)	3.2	3.06	3.3
Cc1cccc2nc(-c3ccc(-c4ccc(NC(=O)NCc5ccccc5)cc4)s3)[nH]c12	3.85	4.61	1.02
Cc1cc(N[C@@H](Cc2ccccc2)C(=O)NCc2cccs2)nc(Nc2ccccc2)n1	9.96	9.21	3.98
OC[C@H](Nc1nc(C(Oc2ccccc2)c2ccccc2)nc2[nH]ncc12)c1ccccc1 (some centres undefined)	7.13	4.93	4.96
CN(C)C(=O)CC(=O)NCc1c(Cl)cccc1Cl	0.42	4.4	2
CCCCCCCCc1c(C)nc(C)c(I)c1O	-1.12	0.28	-2.61
O=c1cc(NCCCN(Cc2ccccc2)Cc2ccccc2)[nH]c2ccccc12	0.48	4	5.36
COc1ccc(Nc2nccc(-c3ccc4ccnc(NCCCCN)c4c3)n2)cc1	-0.78	-1.84	-4.14
CNC(=O)c1cnc(Nc2ccc(N3CCN(C)CC3)cc2)nc1Nc1cccc(OC)c1	3.74	2.74	5.02
COc1cccc(CNCC(C)(C)c2nc(-c3ccc(Cl)c(O)c3)c(-c3ccncc3)[nH]2)c1	-1.42	-3.17	2.87
O=C(/C=C/c1ccc(Cl)c(Cl)c1)NCCCCCN1CCCC(CNC(=O)c2sc3ccccc3c2Cl)C1 (centres undefined)	-1.59	-2.38	1.79
Cc1cc(OCCCN2CCC(NS(=O)(=O)c3ccc(C(F)(F)F)cc3)CC2)c2ccccc2n1	1.59	0.36	0.63
